Screening data (PubChem BioAssay)
Sampled rows, rich in hits. Any-hit rate of the full collection: about 2.4%.
FEN1 inh = human FEN1 inhibition. Recombinant FEN1 flap cleavage, fluorescence, 15 min. Potency, µM (top dose mostly 114 µM), inactives show at the top dose activity change, negative = inhibition, actives largely listed as inhibitors. 390,000 compounds, 0.35% hits. AID 588795; note: % is set by controls: 0 for no effect and ±100 for the full control effect; nearly all actives have a fitted effect of over 65% in size
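FEN1 at 10 nM preincubated with compounds 15 min at room temperature, then flap DNA substrate added at 50 nM final. Signal read at 0 and 15 min; concentration-response fitted with four-parameter Hill equation.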
POLK inh = blocks human DNA polymerase kappa activity; purified Pol kappa, fluorescent DNA synthesis assay, 10 min; 400,000 compounds, 0.53% hits; Q9UBT6; Potency, µM (series often up to 107 µM), without a hit: top-dose activity, negative = inhibition, hits mostly inhibitors; AID 588579; note: % is set by controls: 0 for no effect and ±100 for the full control effect
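50 nM final substrate added after 15 min RT preincubation of 10 nM Pol kappa with compound; fluorescence read at 0 and 10 min.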
Pol eta inh = DNA polymerase eta (human) inhibition; recombinant Pol eta, fluorescent DNA replication assay; Potency, µM (top dose mostly 114 µM), inactives show top-dose activity change, negative = inhibition, most hits filed as inhibitors; 390,000 compounds, 1.2% hits; Q9Y253; note: % is set by controls: 0 for no effect and ±100 for the full control effect
Target sequence (Q9Y253 whole entry, looked up): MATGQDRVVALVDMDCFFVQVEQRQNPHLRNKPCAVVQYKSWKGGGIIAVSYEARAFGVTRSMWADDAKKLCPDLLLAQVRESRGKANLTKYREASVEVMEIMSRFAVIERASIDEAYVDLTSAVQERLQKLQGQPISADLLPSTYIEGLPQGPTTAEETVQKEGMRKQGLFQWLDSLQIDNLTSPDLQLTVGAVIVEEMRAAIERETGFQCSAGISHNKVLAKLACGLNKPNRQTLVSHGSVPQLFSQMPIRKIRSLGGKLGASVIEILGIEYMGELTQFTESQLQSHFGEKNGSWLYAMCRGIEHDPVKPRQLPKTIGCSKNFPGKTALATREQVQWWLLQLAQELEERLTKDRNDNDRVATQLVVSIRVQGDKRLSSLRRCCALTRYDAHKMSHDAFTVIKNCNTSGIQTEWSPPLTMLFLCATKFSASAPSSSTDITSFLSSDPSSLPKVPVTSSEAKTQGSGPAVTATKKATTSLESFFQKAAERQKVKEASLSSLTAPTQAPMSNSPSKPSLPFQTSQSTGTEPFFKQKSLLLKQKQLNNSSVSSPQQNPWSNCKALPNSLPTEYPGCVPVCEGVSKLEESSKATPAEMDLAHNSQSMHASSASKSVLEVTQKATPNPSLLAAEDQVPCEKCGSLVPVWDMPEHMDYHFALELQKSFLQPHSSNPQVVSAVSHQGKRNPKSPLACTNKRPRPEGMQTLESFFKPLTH
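Fluorescent replication assay: 50 nM final substrate added after a 15 min room-temperature compound preincubation with 10 nM enzyme. Signal taken at 0 min and again at 10 min.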
POLI inh = DNA polymerase iota (human) inhibition; Pol iota fluorescent replication assay, 10 min; Potency, µM (series often up to 115 µM), for the others: top-dose activity, negative = inhibition, hits mostly inhibitors; 390,000 compounds, 1% hits
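Pol iota at 10 nM preincubated 15 min with compounds at room temperature; reaction started with fluorescent substrate, 50 nM final. Fluorescence read kinetically at 0 and 10 min; buffer-only wells as negative control.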
POLB inh = inhibitors of human DNA polymerase beta; Potency, µM (doses to about 114 µM), without a hit: top-dose activity change, negative = inhibition, most hits filed as inhibitors; 340,000 compounds, 1.3% hits; Pol beta primer extension/strand displacement, fluorescence kinetic; note: % is set by controls: 0 for no effect and ±100 for the full control effect
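Pol beta (10 nM) was preincubated with compound for 15 min at room temperature. The reaction was then started with 50 nM substrate and read immediately and after a further 10 min at room temperature.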
WRN inhibitor = WRN helicase (human) inhibition. 360,000 compounds, 0.46% hits. Q14191. WRN helicase unwinding, fluorescent forked duplex, kinetic. Potency, µM (top dose mostly 114 µM), without a hit: top-dose activity change, negative = inhibition, usual class: inhibitors; note: % is set by controls: 0 for no effect and ±100 for the full control effect; nearly all actives have a fitted effect of over 55% in size
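Enzyme (20 nM final) and test compound sit together 15 min at room temperature before substrate addition. Substrate is a single-forked duplex oligonucleotide (100 nM) labelled with fluorophore and quencher, with 2 mM ATP; helicase unwinding raises red fluorescence, read kinetically.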
The depositor's hits bear a star; ? = inconclusive; nt = no result given; ! = a repeat was not active; [ ] = dose if it differs, or a comment. Calls come from the whole dose curve; as a rule, active = well fitted curve in the direction sought with a large enough effect; inconclusive = small, poorly fitted or top-dose-only effect, or another doubt; inactive = no such curve, though single readings can be large; an effect the other way counts as inactive or inconclusive. Potency is the fitted concentration of half-maximal effect.

SMILES	FEN1 inh	POLK inh	Pol eta inh	POLI inh	POLB inh	WRN inhibitor
Cc1ccccc1OCCC(=O)OCC(=O)N1c2ccccc2NC(=O)C1(C)C	12.2%	-13.9%	?	?	nt	2.5%
O=C(CSc1nc(-c2ccco2)nc2cc(=O)[nH]n12)Nc1ccc(F)cc1	16.2%	-17.3%	1.6%	?	39.8µM*	nt
Cc1cc2oc(C(=O)NCC(c3ccco3)N3CCCC3)c(C)c2cc1C (centres undefined)	nt	nt	-7.1%	nt	nt	-0.3%
COc1ccccc1C1CC(=O)Oc2cc3c(cc21)OCO3 (centres undefined)	nt	14.1µM*	nt	nt	nt	nt
O=C(O)c1ccc(S(=O)(=O)c2ccc3c(c2)C(=O)N(NC(=O)c2ccc(O)cc2)C3=O)cc1	-0.4%	-8.7%	-3.9%	75.1%	28.2µM*	-2.8%[57.1 µM]
O=C(CN1CCN(c2ccccc2F)CC1)c1ccc(O)c(O)c1	7.3%	?	?	44.7µM*	6.8%	-7.8%[11.6 µM]
C[C@H]1c2cccc(O)c2C(O)=C2C(=O)[C@]3(O)C(O)=C(C(N)=O)C(=O)[C@@H](N(C)C)[C@@H]3[C@@H](O)[C@@H]21	?	?	3.8%	-25.0%	31.5%	3.0%
Cc1ccc(/C(N)=N/OC(=O)Cc2cccs2)cc1	16.8%	-4.2%	-7.4%	1.4%	9.9%	7.2%
Cc1ccc(Oc2ncccc2NC(=O)CCCC(=O)O)c2c1CCC2	12.4%	3.9%	-6.9%	5.8%	1.9%	3.5%
NC1=C(Br)C(=O)c2ncccc2C1=O	-11.7%	-4.5%	17.8µM*	11.2µM*	nt	?
CCc1nc2ccc(C(=O)O)cc2nc1CC	-3.6%	-2.1%	14.1µM*	-2.5%	-24.0%	-6.6%[57.1 µM]
Cc1ccc(SCc2cc(=O)[nH]c(/N=C(\N)Nc3cccc4ccccc34)n2)cc1	13.4%	-15.7%[60.1 µM]	2.7%	0.1%	52.8%	1.4%
Cc1cc2ccccn2c1C(=O)c1nc(NCc2ccccc2)ncc1Cl	2.9%	4.3%	-12.0%	79.4µM*!	3.8%	-0.8%
CCOc1ccc(NC(=O)CN(C)Cc2cc(=O)n3c(-c4ccccc4)csc3n2)cc1OCC	2.1%	-11.0%	-3.2%	?	25.1µM*	-5.7%
CCc1ccc(NC(=O)c2cc(C)nn2-c2ccccc2)cc1	5.8%	-7.9%	-22.0%	122.4%	-7.1%	6.0%
COC(=O)/C=C1\SC(=Nc2ccccc2)NC1=O	14.5%	-13.0%	-3.2%	11.6%	21.3%	8.9%
O=C(c1c[nH]c2ccc(S(=O)(=O)N3CCOCC3)cc2c1=O)N1CCCC1	-2.5%	-0.2%	-10.9%	3.1%	3.9%	-7.9%
COc1ccc(/C=C2\SC(=S)N(CCC(=O)Nc3ccc(C(=O)O)cc3)C2=O)cc1OC	-9.1%	-9.2%	31.6µM*	107.4%	?	-15.4%
Cc1ccc(CNc2ccc3nnc(-c4ccccc4)n3n2)cc1	11.8%	-0.3%	?	27.5%	56.2µM*	-2.2%
COc1cccc(NS(=O)(=O)c2ccc3c(c2)CCCN3C(C)=O)c1	-10.1%	-6.1%	5.0%	-33.7%	79.4µM*	-5.1%
Cc1ccc(NC(=O)Cn2nnc(C(=O)NCCc3ccccc3)c2N)c(C)c1	-6.5%	-10.7%	?	?	-2.6%	-0.2%
CCCNC(=O)c1nnsc1S(=O)(=O)c1ccc(Cl)cc1	-11.3%	-13.5%	8.2%	32.6%	20.2%	28.2µM*
COc1cc(OC)c(OC)cc1/C=N/NC(=O)c1cc(-c2cccn2C)n[nH]1	3.5%	-13.6%	-7.0%	17.8%	-3.1%	5.6%
COc1ccc2[nH]c(C(=O)N/N=C/c3ccccc3OC)cc2c1	-26.3%	-13.1%	?	-13.3%	-7.0%	-19.5%
CCc1cc2c(=O)c(-c3nc4ccccc4n3C)c(COCC(=O)O)oc2cc1O	6.2%	-6.6%	-14.7%	25.2%	0.9%	-6.0%
